This is a sample that favours compounds with a hit; in the whole collection about 4.8% have one here.
ATXN viability = reduces viability in counter-screen for ATXN expression inhibitors; S2 cells (HEK-293 line with an ATXN2-luciferase reporter) viability, CellTiter-Fluor protease fluorescence, 24 h; 0.49% of 400,000 active; AID 651635; Potency, µM (doses to about 56.7 µM), usual class: cytotoxic; note: potency is the fitted concentration of half-maximal effect; nearly all actives have a fitted effect of over 40% in size
USP1 inh = inhibitors of human USP1/UAF1 deubiquitinase | Potency, µM (series often up to 57.1 µM), inactives show top-dose activity change, negative = inhibition, actives largely listed as inhibitors | O94782 | AID 743255 | 0.23% of 390,000 active | recombinant USP1/UAF1, Ub-Rhodamine cleavage fluorescence; note: potency is the fitted concentration of half-maximal effect; % is set by controls: 0 for no effect and ±100 for the full control effect; nearly all actives have a fitted effect of over 60% in size
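High-throughput fluorogenic screen: 1nM USP1/UAF1 complex, Ub-Rho substrate 150nM final, 50mM HEPES pH 7.8 with 0.5mM EDTA, 0.1 mg/ml BSA, 1mM TCEP and 0.01% Tween-20.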
USP2a inh = blocks human ubiquitin-specific protease USP2a. Potency, µM (doses to about 38.3 µM), inactives show at the top dose activity change, negative = inhibition, hits mostly inhibitors. USP2 core, Ub-CHOP2 coupled fluorogenic reporter, 485/531. 0.01% of 330,000 active;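 note: potency is the fitted concentration of half-maximal effect; plate controls were DMSO wells for no effect and full inhibition by NEM control for full effect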
Target sequence (O75604 whole entry, looked up): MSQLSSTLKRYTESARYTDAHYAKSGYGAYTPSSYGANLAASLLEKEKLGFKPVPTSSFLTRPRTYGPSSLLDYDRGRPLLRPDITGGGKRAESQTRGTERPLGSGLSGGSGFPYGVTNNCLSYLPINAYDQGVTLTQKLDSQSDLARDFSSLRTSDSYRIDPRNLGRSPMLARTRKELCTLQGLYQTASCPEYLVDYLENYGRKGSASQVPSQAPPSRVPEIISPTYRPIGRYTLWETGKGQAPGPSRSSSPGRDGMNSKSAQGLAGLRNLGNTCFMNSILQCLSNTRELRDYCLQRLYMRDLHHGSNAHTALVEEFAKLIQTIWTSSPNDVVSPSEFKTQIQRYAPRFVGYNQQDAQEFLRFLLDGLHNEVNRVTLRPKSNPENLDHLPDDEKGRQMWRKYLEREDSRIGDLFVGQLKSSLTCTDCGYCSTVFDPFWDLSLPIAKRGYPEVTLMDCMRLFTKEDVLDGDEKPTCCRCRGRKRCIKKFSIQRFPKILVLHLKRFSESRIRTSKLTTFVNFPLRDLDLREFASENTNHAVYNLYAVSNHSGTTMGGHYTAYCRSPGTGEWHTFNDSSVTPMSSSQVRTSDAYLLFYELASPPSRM
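USP2 core (10nM final) preincubated 30min RT with compound in 20mM Tris-HCl pH 8.0, 2mM CaCl2, 2mM beta-mercaptoethanol, 0.05% CHAPS; 25nM Ub-CHOP2 plus 25nM reporter substrate added, fluorescence (Ex485/Em531) read after 60min.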
ATXN2 expr inh = reduces ATXN2 reporter expression in HEK-293 cells; AID 1745845; Potency, µM (titrated, usually from 57 µM), inactives show top-dose activity change, negative = inhibition, actives largely listed as inhibitors; HEK-293 ATXN2-luciferase reporter, luminescence, 24 h; 0.72% of 360,000 active; note: potency is the fitted concentration of half-maximal effect; % is set by controls: 0 for no effect and ±100 for the full control effect; nearly all actives have a fitted effect of over 55% in size
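qHTS (up to 57 uM final) was run with 24 h compound exposure of reporter cells at 37 °C. Each well was multiplexed: SteadyGlo luminescence measured ATXN2-luciferase expression after a fluorogenic Gly-Phe-AFC viability readout (25 uM final).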
IL1B secr inh = inhibitors of inflammasome signaling (IL-1 beta secretion). THP-1 LPS/ATP IL-1B secretion, AlphaLISA, 16 h; stronger effect = lower value. activity change, % at 57.5 µM. 4.7% of 360,000 active. AID 743279; in the data active = activity change below about -50%; inconclusive = mostly about -30% to -49%; note: % is set by controls: 0 for no effect and ±100 for the full control effect
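Secreted IL-1B measured by AlphaLISA bead assay after 16 h compound exposure of THP-1 cells; compounds (final up to 57.5 uM) added 1 h before LPS (250 ng/mL) and ATP (1.25 mM) stimulation; lower signal means less secretion.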
* = called active by the depositor; i = inactive; u = inconclusive; x = no result given; ! = not confirmed by another sample; [ ] = remark or other dose. Unless noted, calls come from the whole dose curve; as a rule, active = well fitted curve in the direction sought with a large enough effect; inconclusive = small, poorly fitted or top-dose-only effect, or another doubt; inactive = no such curve, though single readings can be large; an effect the other way counts as inactive or inconclusive.

SMILES	ATXN viability	USP1 inh	USP2a inh	ATXN2 expr inh	IL1B secr inh
O=C(c1ccc(Cl)cc1)C1CCCN(Cc2cnn(-c3ccccc3)c2)C1 (stereo not given)	i	-12.1%	1.0%	u	-98.2*
CC(C)C[C@H]1CN(CCCC[C@H]2CNC(=O)C(=O)N2CC2CCCCC2)C(=O)C(=O)N1Cc1ccccc1	i	x	x	21.6%	-72.4*
CCc1nc2c(OCc3cc(Cl)cc(Cl)c3)cccn2c1N(C)C(=O)CC(C)C	u	x	x	u	-28.1
C=C1C(=O)[C@]23C[C@H]1CCC2[C@@]1(C)C(C[C@@H]3O)[C@](C)(C(=O)OC)CC[C@@H]1OC(C)=O (stereo not given in full)	2.82µM*	x	x	2.51µM*	-116.5*
Cc1ccccc1C(=O)N1CCC2CC1c1cc(Cl)ccc12 (stereo not given)	i	-28.6%	x	-16.4%	27.2
CN(C)c1ccc2nc3ccc(=[N+](C)C)cc-3sc2c1	25.1µM*!	-22.9%	0.7%	7.94µM*!	u
CCc1cccc2c(C(=O)CN3C(=O)NC4(CCc5ccccc54)C3=O)c[nH]c12 (stereo not given)	u	-4.5%	2.3%	u	-57.7*
Cc1onc(-c2ccccc2Cl)c1C(=O)Nc1sc2c(c1C(N)=O)CCC(C)C2 (stereo not given)	i	-13.8%	3.6%	-34.4%	-50.9*
C(=N\Nc1nc2ccccc2s1)/c1ccccn1	u	-5.9%	0.2%	u	-94.9*
COc1ccc(S(=O)(=O)N2CCC[C@H]2C(=O)N2CCC[C@H]2C(=O)NCc2ccncc2)cc1C	i	x	x	2.9%	-57.1*
CC(C)c1c(C(=O)N/N=C/c2cccc(OCc3ccccc3)c2)nnn1-c1nonc1N	i	-6.2%	0.8%	-32.9%	-84.5*
C=C1C(=O)[C@]23C[C@H]1CC[C@H]2[C@]1(C)[C@@H](OC(C)=O)CC[C@@](C)(C(=O)OC)[C@H]1C[C@@H]3OC(C)=O	31.6µM*	x	x	u	-116.4*
OCC1OC(n2ccc3c(NO)ncnc32)C(O)C1O (stereo not given)	u	1.2%	x	u	-102.2*
CCN(c1ccccc1)S(=O)(=O)c1ccc(NC(=O)c2nc(S(C)(=O)=O)ncc2Cl)cc1	x	-11.7%	-1.0%	12.6µM*	-96.8*
CSc1ccccc1NC(=O)CN(Cc1ccc(Cl)cc1)S(C)(=O)=O	i	1.0%	3.1%	-10.9%	-63.4*
Cc1cccc(NC(=O)NC2CCCCCCC2)c1C	i	-18.6%	0.3%	28.0%	-6.9
CCN(CC)C(=O)CSc1nc2cc3c(cc2c(=O)n1CCCCCC(=O)NCc1ccc(OC)cc1)OCO3	i	-20.4%	1.7%	-14.5%	-64.5*
COc1ccccc1OCC(=O)NCCCN1CCOCC1	i	-1.2%	-2.6%	-4.9%	-0.2
CCC1CN(CCNC(=O)c2ccc(N3CCOCC3)cc2)Cc2cc(OC)ccc2O1 (stereo not given)	i	x	x	x	x
O=C(Cc1ccccc1)Nc1sc2c(c1C(=O)Nc1ccc(Br)cc1)CCCC2	x	-19.1%	x	x	x
COc1ccc(CC(=O)Nc2cc(S(=O)(=O)N3CCCC3)ccc2Cl)c(OC)c1	i	-9.7%	0.3%	-24.7%	-3.9
COc1ccc(CCNC(=O)Cc2c(C)c3ccc(O)c(C)c3oc2=O)cc1OC	x	-26.4%	x	-23.1%	x
O=C(c1ccco1)N(Cc1cccc([N+](=O)[O-])c1)c1ccc(Br)cc1	i	-12.5%	2.4%	-31.9%	-53.8*
C[C@@H]1CN([C@H](C)CO)C(=O)CCCn2cc(nn2)CO[C@H]1CN(C)S(=O)(=O)c1cccc(C#N)c1	i	-27.4%	x	3.6%	25.9
C[C@H](CO)N1C[C@H](C)[C@@H](CN(C)C(=O)Nc2ccc(C(F)(F)F)cc2)Oc2c(NS(=O)(=O)c3ccccc3)cccc2C1=O	i	-28.5%	4.8%	12.2%	10.2
SMILES	ATXN viability	USP1 inh	USP2a inh	ATXN2 expr inh	IL1B secr inh
Clc1ccc2c(N/N=C/c3ccccc3Br)ccnc2c1	u	-17.5%	2.1%	u	-98.3*
CCC(=O)Nc1ccc(F)c(Cl)c1	i	-7.9%	-0.9%	1.9%	7.4
COc1ccc(CN2CCN(c3ccc(F)cc3)CC2)c(OC)c1OC	i	-13.3%	0.6%	-21.7%	8.8
Cc1cc(Oc2ccc(N)cn2)cc(C)c1Cl	i	-22.3%	0.1%	-4.3%	-21.9
CCOC(=O)C1Nc2ccc(C(F)(F)F)cc2C2c3ccccc3CC12 (stereo not given)	u	-31.5%	x	25.1µM*	-99.3*
Cc1ccc(S(=O)(=O)Cn2nnnc2C(CC(C)C)N2CCN(C(=O)c3ccco3)CC2)cc1 (stereo not given)	i	-20.9%	-0.5%	11.2%	-1.6
COc1ccc(-c2noc(CCC(=O)NCC3CCN(Cc4cccc(C)c4)CC3)n2)cc1	u	-19.9%	1.3%	-14.3%	-71.9*
CC1CCCC(NCC(O)COC(c2ccc(F)cc2)c2ccc(F)cc2)C1C (stereo not given)	u	-6.5%	-1.9%	u	-115.4*
O=C(CC(=O)Nc1ccccc1[N+](=O)[O-])Nc1ccccc1[N+](=O)[O-]	i	-5.6%	-2.3%	-19.8%	-64.2*
N#CC(c1ccccc1)c1ccc2c(C(F)(F)F)cc(C(F)(F)F)nc2n1 (stereo not given)	u	-13.6%	-0.7%	u	-82.6*
COc1ccc(OC)c(/C=C/c2ccnc3ccccc23)c1	i	-20.0%	x	-38.9%	-75.8*
COc1cc(-c2nnc(-c3cc(-c4ccccc4)nc4ccccc34)o2)cc(OC)c1OC	i	1.2%	x	2.1%	-11.8
COc1ccc(CN2CCOc3ccc(CN4CCC(Oc5cccnc5)CC4)cc3C2)c(F)c1	i	x	x	x	x
C=CCN1[C@@H](Cc2ccccc2)COCCS1(=O)=O	i	-6.8%	x	2.4%	-0.7
Cc1ccc(S(=O)(=O)N2CCCC2)cc1C(=O)Nc1ccc(-n2cnnn2)cc1	i	-6.4%	0.5%	-1.7%	21.0
CCn1c(=O)n(CC)c2cc(N3CCCC3)c(NC(=O)c3cc(Cl)ccc3OC)cc21	u	-9.1%	3.0%	4.0%	-63.6*
CCCC(=O)NC(c1ccc(Cl)cc1Cl)c1ccc2cccnc2c1O (stereo not given)	i	-25.3%	-2.4%	u	124.1
O=C1NCC(c2ccccc2)C1C(=O)N/N=C\c1ccc(-c2cccc(Cl)c2Cl)o1 (stereo not given)	i	-7.7%	-0.5%	-21.0%	-17.4
N#CC1=C(N)C2=CCCC[C@H]2[C@H](c2cccc(F)c2)C1(C#N)C#N	i	-21.6%	1.7%	-10.3%	-94.4*
COc1cc(C(=O)Nc2ccc(S(=O)(=O)N3CCCCC3C)cc2)cc(OC)c1OC (stereo not given)	i	-22.4%	4.1%	15.4%	u

Source: PubChem (National Center for Advancing Translational Sciences (NCATS))
